Assay outcomes as filed in PubChem.
AmpC inh no detg: qHTS Inhibitors of AmpC Beta-Lactamase (assay without detergent) | AID 485341, 2010 | actives 0.52% (n = 330,000) | P00811 | AmpC nitrocefin hydrolysis, absorbance 480 nm, 0.0001% Triton | Potency, µM (titrated, usually from 57.1 µM), inactives show top-dose activity change, negative = inhibition, usual class: inhibitors;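 note: plate controls were no compound for no effect and no enzyme for full effect; nearly all actives have a fitted effect of over 20% in size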
Target sequence (P00811 whole entry, looked up): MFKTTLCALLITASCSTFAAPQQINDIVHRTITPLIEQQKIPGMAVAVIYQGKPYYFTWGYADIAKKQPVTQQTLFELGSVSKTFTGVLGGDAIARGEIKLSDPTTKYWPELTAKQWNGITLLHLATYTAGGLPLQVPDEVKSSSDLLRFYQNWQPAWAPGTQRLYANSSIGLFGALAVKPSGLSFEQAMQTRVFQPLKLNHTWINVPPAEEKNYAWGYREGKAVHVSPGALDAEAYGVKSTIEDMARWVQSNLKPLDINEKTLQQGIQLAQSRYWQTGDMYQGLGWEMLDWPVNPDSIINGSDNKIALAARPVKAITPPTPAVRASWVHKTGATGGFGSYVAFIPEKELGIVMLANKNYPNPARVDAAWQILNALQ
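20 mM phosphate pH 7.0 + 0.01% (detergent screen) or 0.0001% Triton X-100; 5.3 nM AmpC reagent; cpd preinc 15 min RT; nitrocefin (800 uM stock) to start; A480 q20 s × 4 min; Activity was normalised to no-enzyme and no-compound control wells.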
AmpC inh detg: qHTS Inhibitors of AmpC Beta-Lactamase (assay with detergent); P00811; AmpC hydrolysis of nitrocefin, absorbance 480 nm, 0.01% Triton; Potency, µM (titrated, usually from 114 µM), inactives show at the top dose activity change, negative = inhibition, usual class: inhibitors; actives 0.041% (n = 370,000); AID 485294, 2010;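 note: 0% = no-compound wells and -100% = no-enzyme wells; nearly all actives have a fitted effect of over 25% in size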
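AmpC (5.3 nM in the dispensed reagent) in 20 mM phosphate pH 7.0 with 0.01% (detergent screen) or 0.0001% Triton X-100 was preincubated with compounds for 15 min at room temperature. Nitrocefin was then added from an 800 uM solution, and hydrolysis was followed at 480 nm.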
Sm TGR block: qHTS Assay for the Inhibitors of Schistosoma Mansoni Peroxiredoxins | Schistosoma mansoni thioredoxin glutathione reductase (TGR), Q962Y6 | purified TGR, DTNB reduction, TNB absorbance 405 nm | Potency, µM (doses to about 114 µM), inactives show at the highest dose activity change, negative = inhibition, most hits filed as inhibitors | actives 3% (n = 360,000) | AID 485364, 2010; note: nearly all actives have a fitted effect of over 60% in size
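TGR 20 nM + NADPH 100 uM (dispensed conc.), cpd preinc 15 min RT; start with NADPH (500 uM addition) then DTNB (15 mM addition). Kinetic TNB absorbance, 405 nm filter. Four-parameter Hill fit across titration.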
The depositor's hits bear a star; ? = inconclusive; nt = no result shown. Only some compounds are listed: those with a hit (about 3.3% of all), similar ones and a draw of the others. Calls come from the whole dose curve; as a rule, active = well fitted curve in the direction sought with a large enough effect; inconclusive = small, poorly fitted or top-dose-only effect, or another doubt; inactive = no such curve, though single readings can be large; an effect the other way counts as inactive or inconclusive. Unless noted, % is set by controls: 0 for no effect and ±100 for the full control effect; potency is the fitted concentration of half-maximal effect.

SMILES	AmpC inh no detg	AmpC inh detg	Sm TGR block
COc1ccccc1C(=O)Nc1ccnn1C1CCN(C(=O)c2ccoc2C)CC1	16%	-3%	-19%
COc1ccccc1N/C(N)=N/c1nc(CSc2ccc(C)cc2)cc(=O)[nH]1	14µM*	?	6%
CC(C)(C)CN1CCNC[C@H]1Cc1ccc(O)cc1	-18%	-14%	-21%
COc1cccc(NC(=O)CN(C)C(=O)c2cc(-c3ccc(C)o3)nc3ccccc23)c1	-27%	?	14µM*
CC(CN1CCCCC1)OC(=O)c1ccc(Cl)cc1 (stereo unspecified)	-6%	?	4%
CC(OC(=O)COc1ccc(Nc2ccccc2)cc1)C(=O)N(C)c1ccccc1 (stereo unspecified)	40µM*	4%	?
Cc1ccc(CSC2=Nc3ccccc3C3=NC(CCC(=O)N4CCN(c5ccccc5)CC4)C(=O)N23)cc1 (stereo unspecified)	nt	17%	4%
Cc1ccc(/C=N\NC(=O)Cc2cccn2C)o1	-9%	8%	?
CNc1ccc(Br)cc(C(=O)/C=C/c2cccc(OC)c2OC)c1=O	-31%	-5%	7.1µM*
O=c1c2ccccc2nc(CSc2nnnn2-c2ccccc2)n1-c1ccccc1Cl	-22%	3%	-6%
CCc1c(C(C)S(=O)(=O)c2ccc(C)cc2)[nH]c(=O)n1-c1ccc(C)cc1 (stereo unspecified)	-9%	3%	2.8µM*
Cc1cc(/C=N/NC(=O)c2ccncc2)c(C)n1-c1ccccc1	-14%	?	-10%
Cc1ccccc1CN1CCNC(=O)C1CC(=O)N(C)CCC1CCOCC1 (stereo unspecified)	43%	-2%	?
O=C(/C=C/c1ccc2ccccc2n1)c1cc(Cl)ccc1O	-31%	-6%	25µM*
O=C(CCS(=O)(=O)c1ccccc1)Nc1ccc2c(c1)OCO2	-13%	-5%	20µM*
O=C(NCCc1csc(-c2ccccc2)n1)c1ccc(Br)o1	-1%	?	6%
CCN(C(=O)c1ccco1)c1nnc(-c2cccnc2)s1	65%	-4%	10%
Cc1ccc(S(=O)(=O)c2cnc(SC(C)C(=O)Nc3ccccc3)[nH]c2=O)cc1 (stereo unspecified)	nt	21%	-2%
Nc1nccc(/C=C/c2ccc(Cl)cc2)n1	-6%	-11%	12%
O=C1CC(c2ccco2)CC(O)=C1C=NCC1CCNCC1 (stereo unspecified)	-17%	-9%	?
COc1ccc(C(=O)[C@H]2[C@H]3C(=O)N(c4ccccc4)C(=O)[C@H]3C3C=CC=NN32)cc1 (stereo partly specified)	49%	-4%	?
Cc1ccccc1NC1=C/C(=N\S(=O)(=O)c2ccc(C(=O)O)cc2)c2ccccc2C1=O	-26%	?	?
CC(C)N1CCN(Cc2cn[nH]c2C2CCCCC2)CC1CCO (stereo unspecified)	0%	-5%	13%
CN(C)C1CCN(Cc2cc(COCc3ccccc3)c3cccnc3c2O)C1 (stereo unspecified)	29%	-11%	14µM*
C/C(=N\NC(=O)Cc1cccn1C)c1ccco1	1%	3%	40µM*
SMILES	AmpC inh no detg	AmpC inh detg	Sm TGR block
CC1CCCC(NC(=O)COC(=O)c2cccnc2Cl)C1C (stereo unspecified)	-8%	?	-16%
C=C(C)CNC(=S)Nc1nc2c(cc1C(=O)OCC)CCCC2	-20%	?	9%
O=C(CSc1nnc(NC(=O)C2CCC2)s1)Nc1ccccc1F	-39%	-7%	-12%
CCOC(=O)N1CCC(NS(=O)(=O)c2ccc(C)cc2)CC1	-3%	-1%	14%
Nc1sccc1C(=O)c1ccccc1	-43%	1%	20µM*
COc1ccccc1N1CCN(/N=C/C(Cl)=C/c2ccccc2)CC1	16%	-5%	-8%
CN1COc2ccc3ccccc3c2C1	-14%	3%	4µM*
Cc1nn(CC(=O)Nc2c(F)c(F)cc(F)c2F)c(=O)c2cccn12	-9%	0%	-30%
Cc1nc2c(c(=O)n1CCC1=CCCCC1)c1nc3ccccc3nc1n2/N=C/c1ccco1	1%	1%	11µM*
NC(=O)c1c(NC(=O)c2noc3c2CCCC3)sc2c1CCCC2	nt	5%	0%
Cc1ccc(C(=O)N2NC(c3ccc(F)cc3)C3C(=O)N(c4ccc(C)cc4)C(=O)C32)cc1 (stereo unspecified)	-16%	-12%	-7%
O=c1c2ccccc2[nH]c(=S)n1CCCN1CCN(c2ccccc2F)CC1	-17%	-1%	-2%
CCCn1c(N)c(C(=O)CSc2nnc(C3CC3)n2Cc2ccccc2)c(=O)n(C)c1=O	16%	-4%	0%
COc1cc(/C=N/NC(=O)c2cccnc2)cc(Br)c1O	-13%	0%	-15%
Cc1nnc(SCc2nc3ccccc3c(=O)n2-c2ccccc2Cl)n1N	-11%	-15%	56µM*
CCCCOc1ccc(-c2nn(-c3ccccc3)cc2C2NC(=O)NC(C)=C2C(=O)OC)cc1 (stereo unspecified)	nt	4%	-2%
CCOc1ccc(C(=O)CC(NCc2cccs2)C(=O)O)cc1 (stereo unspecified)	-24%	2%	6.3µM*
COc1ccc(-n2c(N)c(C(=O)NCc3ccco3)sc2=S)cc1	-25%	-3%	-1%
CN(C)CCNc1c(N)c(=O)oc2ccccc12	102%	-5%	-25%
Cn1c(-c2cccc(Br)c2)cnc1NCc1ccccc1O	-45%	?	-22%
CCOC(=O)c1[nH]c(=O)[nH]c1CSc1ccccn1	-19%	0%	14µM*
CCc1ccc(C2C(C#N)=C(N)SC(N)=C2C#N)s1	-56%	?	-31%
Cc1ccc(C(=O)CC(=O)c2ccccc2)cc1	-21%	?	-9%
O=C(NC(=S)Nc1ccc(Cl)cc1)c1ccccc1	-27%	3%	?
O=C1C2C3C=CC(CC3)C2C(=O)N1c1ccc(Br)cc1[N+](=O)[O-] (stereo unspecified)	-15%	4%	-11%
SMILES	AmpC inh no detg	AmpC inh detg	Sm TGR block
S=C(NCc1ccco1)Nc1cccc(Cl)c1Cl	-32%	1%	7.9µM*
Cc1ccc(-c2cc(C(=O)NC3=NCCS3)c3cc(Br)ccc3n2)o1	-6%	-21%	2.8µM*
COc1cccc(CNCCc2cccc(F)c2)c1OC	-13%	-20%	?
Cc1ccc(C)n1-c1ccc(N(C)C)cc1	-16%	2%	32µM*
O=C(Nc1nc2ccccc2s1)c1cc(-c2ccco2)nc2ccccc12	-36%	-8%	-33%
COc1ccccc1/C=C/CN1CCN(Cc2ccc(F)cc2)C(CCO)C1 (stereo unspecified)	78%	-15%	-16%
CC(C)(C)C1=C(C#N)C(c2cc3c(cc2Br)OCO3)C(C#N)=C(N)O1 (stereo unspecified)	-10%	-11%	2.8µM*
Clc1ccc(/C=C/c2ncc[nH]2)c(Cl)c1	-25%	2%	1%
O=C(CCN1CCN(c2ccc([N+](=O)[O-])cc2)CC1)c1ccc(Cl)cc1	-12%	2%	?
COCCN(C(=O)c1cc(Cl)ccn1)c1c(N)n(Cc2ccccc2)c(=O)[nH]c1=O	-4%	?	-17%
